PvdQ inh – P. aeruginosa PvdQ acylase inhibition. 0.063% of 340,000 active. AID 488965. purified PvdQ acylase, fluorescence plate reader. inhibition, % at 10 µM; in the data active means inhibition above about 30%, passing the limit was not always enough; inconclusive means no clear call, values can overlap the other calls;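 further: 0% = vehicle neutral wells and 100% = reference inhibitor wells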
DENV2 CPE – protects cells from dengue virus 2 cytopathic effect; 1.7% of 350,000 active; CPE inhibition, % at 9.99 µM; DENV2-infected cells, cytopathic effect rescue, plate reader; in the data active means CPE inhibition above about 20%, passing the limit was not always enough; inconclusive means no clear call, values can overlap the other calls; tested in BHK-21 cells;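 further: 0% = median of neutral control wells and 100% = median of positive control wells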
PGC1a acetyl inh – PGC1a acetylation modulation, inhibitor mode; U2OS PGC1a acetylation, AlphaScreen anti-acetyl-lysine; with virally co-expressed GCN5 acetyltransferase; inhibition, % at 15.6 µM; 0.17% of 350,000 active;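 active means every replicate shows inhibition of at least 40%; inconclusive means mean inhibition at least 40% but some replicate below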;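 further: 0% = neutral control wells and 100% = positive control wells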
Statin myotox sup – suppression of simvastatin myotoxicity. C2C12 myotubes + simvastatin, ATP luminescence, 48 h; scaled: DMSO 0, geranylgeraniol control 100. rescue of ATP level, % at 7.49 µM. 0.78% of 330,000 active. AID 602340;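 active means mean ATP rescue above about 67%, or every replicate alone reaching that limit, limit read from the data, passing the limit was not always enough; inconclusive means no clear call, values can overlap the other calls; inactive means mean under the limit and some replicate under it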;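 further: myotubes were challenged with 10 µM simvastatin during compound exposure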
miR-122 sensor – blocks miR-122 activity in Huh7 sensor cells | Huh7 miR-122 Renilla luciferase sensor, 48 h; neutral wells = 0, positive control = 100 | activation (reporter increase), % at 12.5 µM | 0.3% of 340,000 active | AID 602342;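 active means mean replicate activation score at least 90 and every replicate individually at or above 90; inconclusive means only one of the two criteria met; inactive means neither criterion met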;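 further: higher luciferase means less miR-122 activity so hits act as miR-122 inhibitors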
The depositor's hits bear a star; ? = inconclusive; · = no result given; [ ] = another dose, or the depositor's remark. Most compounds without a hit are left out; they make up all but 2.2% or so of the library.

SMILES	PvdQ inh	DENV2 CPE	PGC1a acetyl inh	Statin myotox sup	miR-122 sensor
O=C(CN1CCc2ccccc2C1)Nc1ccc(Br)cc1	-11	·	·	10	-10
O=[N+]([O-])c1ccc(Sc2cc[n+]([O-])c3ccccc23)c([N+](=O)[O-])c1	-1	-3	-10	80*	-4
Cc1ccc(S(=O)(=O)Nc2ccc3c(c2)C(=O)N([C@H](C)CO)C[C@@H](C)[C@@H](CN(C)S(=O)(=O)c2cn(C)cn2)OCCCC[C@H](C)O3)cc1	·	34*	14	·	9[16.7 µM]
O=C(Nc1cc(F)ccc1F)N[C@H]1CC[C@@H](CCn2cc(C3CC3)nn2)O[C@@H]1CO	·	-1	17	-8	-3[16.7 µM]
C[C@@H]1CCCCO[C@@H](CN(C)C(=O)Nc2cccc3ccccc23)[C@@H](C)CN([C@H](C)CO)C(=O)c2cc(NC(=O)Nc3ccccc3)ccc2O1	·	8	3	·	3[16.7 µM]
O=C(NCc1cccnc1)c1ccccc1NS(=O)(=O)c1ccc(F)cc1	-7	17	-2	7	-9
C[C@@H]1CN([C@H](C)CO)C(=O)c2cccc(NC(=O)c3ccc(-c4nccs4)cc3)c2O[C@@H]1CN(C)Cc1ccc(C(=O)Nc2ccccc2N)cc1	·	10	?	·	203*[16.7 µM]
O=S(=O)(NCC1CCN(c2ccc(S(=O)(=O)N3CCOCC3)cc2)CC1)c1ccccc1	-12	12	·	3	·
COc1ccccc1-c1ccc([C@H]2[C@@H](CO)N3CCCCN(C(=O)NC4CCCC4)C[C@H]23)cc1	·	23*	-17	-16	-4[16.7 µM]
CO[C@H]1CN(C)C(=O)c2cc(NC(=O)C3CC3)ccc2OC[C@@H](C)N(C(=O)c2ccncc2)C[C@@H]1C	·	-11	-6	12	19[16.7 µM]
C[C@@H]1CN([C@@H](C)CO)C(=O)CCCn2nncc2CO[C@@H]1CN(C)CC1CCCCC1	·	59*	5	9	0[16.7 µM]
CCC(=O)Nc1ccc2c(c1)C(=O)N(C)[C@H]1CC[C@@H](CC(=O)N[C@@H](C)c3ccccc3)O[C@@H]1CO2	·	?	1	10	-2[16.7 µM]
COc1ccc(-c2cc(C#N)nc(NN)n2)cc1	-9	47*	3	·	-1
Cc1ccc(CNC(=O)[C@H](C)N2C(=O)N3CCc4c([nH]c5ccccc45)[C@@]3(C)C2=O)cc1	-11	35*	-27	14	1
Cn1cnc(S(=O)(=O)N[C@H]2CC[C@H](CC(=O)NCC3CCCCC3)O[C@H]2CO)c1	·	80*	-3	-15	·
COc1ccc(S(=O)(=O)N[C@@H]2C=C[C@H](CC(=O)NCCc3ccccc3)O[C@@H]2CO)cc1	·	-1	-1	6	·
C[C@H]1CN([C@@H](C)CO)S(=O)(=O)c2ccc(-c3ccc(C(=O)N(C)C)cc3)cc2O[C@@H]1CN(C)C(=O)C1CC1	·	·	2	24	10[16.7 µM]
Cc1ccc(S(=O)(=O)N2CCN(C(=O)c3cccs3)CC2)cc1C	-14	13	-11	118*	1
CNC[C@@H]1Oc2ccc(NS(=O)(=O)c3c(C)noc3C)cc2CC(=O)N([C@H](C)CO)C[C@H]1C	·	-7	8	-1	-1[16.7 µM]
N#CN(Cc1ccccc1)Cc1ccccc1	92*	9	-3	-14	-7
O=C(NCCCC1CCCC1)C1CCC(=O)N(Cc2cccc(C(F)(F)F)c2)C1 (stereo not given)	-5	26*	-14	6	-2
CO[C@H]1CN(C)C(=O)c2ccc(NS(C)(=O)=O)cc2OC[C@@H](C)N(C(=O)C2CC2)C[C@@H]1C	·	3	-6	1	·
Cc1ccc(OCCCn2c(CO)nc3ccccc32)cc1	2	·	-2	134*	4
C[C@@H]1CN([C@@H](C)CO)C(=O)CCCn2cc(nn2)CO[C@@H]1CN(C)Cc1ccc(C(=O)Nc2ccccc2N)cc1	·	-5	4	19	-2[16.7 µM]
COc1cccc(C(=O)c2ncc(C(F)(F)F)cc2Cl)c1	-9	5	·	·	·
SMILES	PvdQ inh	DENV2 CPE	PGC1a acetyl inh	Statin myotox sup	miR-122 sensor
CCC(=O)N1[C@@H]2c3cccc(=O)n3C[C@@H]2[C@@H](CO)[C@@H]1C(=O)NCc1ccccc1F	·	6	·	6	5[16.7 µM]
FC(F)(F)c1nc2ccccc2n2c(-c3ccc(Cl)cc3Cl)nnc12	12	·	-5	84*	-17
COC(=O)C[C@@H]1C[C@H]2c3cc(NC(=O)C4CCOCC4)ccc3O[C@H]2[C@@H](CO)O1	·	-6	4	-5	-7[16.7 µM]
O=C(Nc1cccc(F)c1)N1CCCCN2[C@H](C1)[C@H](c1ccc(-c3ccccc3F)cc1)[C@@H]2CO	·	-6	-5	·	-2[16.7 µM]
CCCNC(=O)N[C@H]1CC[C@@H](CCn2cc(-c3cccc(F)c3)nn2)O[C@@H]1CO	·	-2	1	-12	·
CC(C)CNC(=O)C1(C)CCCN1C(=O)c1ccncc1 (stereo not given)	·	-2	9	5	2
COCC(=O)N1CC2(C1)CN(Cc1cccc(OC)c1)[C@H](CO)c1c2c2ccc(OC)cc2n1C	·	3	-5	·	·
O=C(Nc1cc(F)ccc1F)N[C@H]1CC[C@@H](CCNC(=O)c2cnccn2)O[C@H]1CO	·	-1	8	7	-17[16.7 µM]
COc1ccc(C#Cc2ccc([C@H]3[C@@H](CO)N4CCCCN(C(=O)Nc5ccccc5)C[C@@H]34)cc2)cc1	·	71*	1	·	11[16.7 µM]
COc1cccc(CNC(=O)C[C@@H]2CC[C@H]3[C@H](COc4ccc(NS(=O)(=O)c5ccccc5F)cc4C(=O)N3C)O2)c1	·	·	-3	-52	-37[16.7 µM]
C[C@@H]1CN([C@@H](C)CO)S(=O)(=O)c2ccc(-c3ccccc3)cc2O[C@@H]1CN(C)CC1CC1	·	19	-4	-126	7[16.7 µM]
Cc1no[n+]([O-])c1COc1cccc(/C=N/Nc2nncn2N)c1	2	1	50*	·	·
COc1cccc(-c2ccc([C@@H]3[C@H](CO)N4CCCCN(S(=O)(=O)c5cn(C)cn5)C[C@@H]34)cc2)c1	·	27*	·	8	-3[16.7 µM]
CC(C)CC#Cc1ccc2c(c1)O[C@@H](CN(C)Cc1cncnc1)[C@H](C)CN([C@@H](C)CO)S2(=O)=O	·	24*	14	-49	6[16.7 µM]
O=C(NC1(Cc2ccccc2)CCN(CCc2cccs2)C1=O)c1ccccc1 (stereo not given)	-15	72*	0	15	15
C[C@H](CO)N1C[C@H](C)[C@@H](CN(C)S(=O)(=O)c2cccc(F)c2)Oc2ncc(C#CC3CCCC3)cc2C1=O	·	-4	-5	49	25[16.7 µM]
CCc1nc2c(OCc3cccc(Cl)c3)cccn2c1N(C)C(=O)c1ccco1	·	23*	24	-33	22
